# Screen size: about 39,000 compounds; about 3,300 (8.5%) were called active. The full list was thinned out, with actives kept by preference.
# Test system: HepG2
# Test: cytotoxicity call (relative viability < 0.9)
# Settings: 10 µM
row,SMILES,cytotoxicity call
1,C[C@H]1CN([C@@H](C)CO)C(=O)CCCn2nncc2CO[C@H]1CN(C)S(=O)(=O)c1ccc(Cl)cc1,active
2,Cc1ccc(S(=O)(=O)N(C)C[C@H]2Oc3cc(Br)ccc3S(=O)(=O)N([C@@H](C)CO)C[C@H]2C)cc1,inactive
3,C[C@H](CO)N1C[C@H](C)[C@H](CN(C)Cc2ccc(-c3ccccc3)cc2)Oc2ccc(NC(=O)Nc3ccc(C(F)(F)F)cc3)cc2CC1=O,active
4,COc1ccc(C2=N[C@H](c3ccc(Cl)cc3)[C@H](c3ccc(Cl)cc3)N2C(=O)N2CCNC(=O)C2)c(OC(C)C)c1,inactive
5,CO[C@H]1CN(C)C(=O)c2ccc(NC(=O)Nc3cccc(Cl)c3)cc2OC[C@H](C)N(C(=O)Nc2c(C)noc2C)C[C@H]1C,inactive
6,Cc1noc(C)c1S(=O)(=O)Nc1ccc2c(c1)CC(=O)N([C@@H](C)CO)C[C@@H](C)[C@@H](CN(C)Cc1ccc(-c3ccccc3)cc1)O2,inactive
7,C[C@@H]1CCCCO[C@@H](CN(C)C(=O)C2CCCCC2)[C@H](C)CN([C@@H](C)CO)C(=O)c2cc(NC(=O)Nc3ccc(C(F)(F)F)cc3)ccc2O1,active
8,O=C(C[C@@H]1CC[C@H]2[C@@H](COC[C@@H](O)CN2C(=O)Nc2ccc(C(F)(F)F)cc2)O1)NCCc1ccncc1,inactive
9,C[C@@H]1CCCCO[C@@H](CN(C)C(=O)Nc2ccc(F)cc2)[C@@H](C)CN([C@H](C)CO)C(=O)c2cc(NC(=O)c3ccncc3)ccc2O1,inactive
10,C[C@H]1CN([C@@H](C)CO)C(=O)c2cc(NC(=O)Nc3ccc(C(F)(F)F)cc3)ccc2O[C@@H]1CN(C)Cc1ccc(Cl)c(Cl)c1,inactive
11,CN(C)CCCN1C(=O)[C@@]2(Cc3ccccc31)c1ccccc1C(=O)N(Cc1ccccc1)[C@H]2c1ccc(CO)cc1,inactive
12,CC1CCC2C(C)C(O)OC3OC4(C)CCC1C32OO4 (stereo unspecified),active
13,Cc1noc(C)c1NC(=O)Nc1ccc2c(c1)C(=O)N([C@H](C)CO)C[C@H](C)[C@@H](CN(C)C(=O)Nc1c(C)noc1C)OCCCC[C@@H](C)O2,inactive
14,C[C@@H]1CCCCO[C@@H](CN(C)S(=O)(=O)c2ccc(Cl)cc2)[C@H](C)CN([C@H](C)CO)C(=O)c2cc(NC(=O)c3ccccc3)ccc2O1,inactive
15,CC(C)N1C[C@H](C)[C@@H](CN(C)Cc2ccc(Oc3ccccc3)cc2)Oc2c(NC(=O)c3ccccc3)cccc2C1=O,active
16,C[C@H](O)C#Cc1ccc2c(c1)O[C@H](CN(C)C)[C@H](C)CN([C@H](C)CO)S2(=O)=O,inactive
17,NC(=O)[C@@H]1[C@H]2C(=O)O[C@H](c3ccccc3)[C@H](c3ccccc3)N2[C@H](c2ccc(OCCO)cc2)[C@@]12C(=O)Nc1ccc(C#CC3=CCCCC3)cc12,inactive
18,Cl.OC(c1cc(C(F)(F)F)nc2c(C(F)(F)F)cccc12)C1CCCCN1 (stereo unspecified),active
19,C[C@H]1CN([C@@H](C)CO)C(=O)c2cccc(NC(=O)c3cnccn3)c2O[C@@H]1CN(C)C(=O)Nc1ccc(F)cc1,inactive
20,COc1ccc(NC(=O)N(C)C[C@H]2OCCCC[C@@H](C)Oc3ccc(NC(=O)Nc4ccc(C(F)(F)F)cc4)cc3C(=O)N([C@H](C)CO)C[C@H]2C)cc1,active
21,C[C@H]1CN([C@@H](C)CO)C(=O)Cc2cc(NS(=O)(=O)c3ccccc3)ccc2O[C@H]1CN(C)CC1CC1,inactive

row,SMILES,cytotoxicity call
1,C[C@H]1CN([C@@H](C)CO)C(=O)Cc2cc(NC(=O)Nc3ccc(F)cc3)ccc2O[C@H]1CN(C)Cc1ccc(Oc2ccccc2)cc1,active
2,C[C@@H]1CCCCO[C@@H](CN(C)S(=O)(=O)c2ccc(Cl)cc2)[C@@H](C)CN([C@H](C)CO)C(=O)c2cc(NC(=O)C3CCCCC3)ccc2O1,inactive
3,CN(C(=O)c1ccc(Cl)c(N2C(=O)CCS2(=O)=O)c1)[C@H]1CCS(=O)(=O)C1,inactive
4,COc1cccc(NC(=O)N[C@H]2C=C[C@@H](CC(=O)N3CCN(C)CC3)O[C@H]2CO)c1,inactive
5,COc1ccc(C(=O)Nc2ccc3c(c2)C(=O)N(C)[C@H]2CC[C@@H](CC(=O)NCC4CC4)O[C@H]2CO3)cc1,inactive
6,C[C@H]1CCCCO[C@@H](CN(C)Cc2ccc(C(F)(F)F)cc2)[C@@H](C)CN([C@@H](C)CO)C(=O)c2cc(NC(=O)Nc3ccccc3)ccc2O1,active
7,C[C@@H]1CN([C@H](C)CO)C(=O)c2cc(NC(=O)Cc3ccccc3)ccc2O[C@@H](C)CCCCO[C@@H]1CN(C)Cc1ccc2c(c1)OCO2,inactive
8,C[C@H]1CN([C@@H](C)CO)C(=O)Cc2cc(NC(=O)Nc3cccc4ccccc34)ccc2O[C@H]1CN(C)C(=O)Nc1ccc2c(c1)OCO2,inactive
9,C[C@H]1CCCCO[C@@H](CN(C)C(=O)Nc2cccc3ccccc23)[C@@H](C)CN([C@@H](C)CO)C(=O)c2cc(NC(=O)C3CCCCC3)ccc2O1,inactive
10,CC(C)CNC(=O)[C@@]1(c2ccc([N+](=O)[O-])cc2)CC(=O)N(CC23CC4CC(CC(C4)C2)C3)[C@@H]1c1ccc(CO)cc1I,inactive
11,Cn1c(=O)c2c(ncn2CC(=O)N2CCN(c3ccccc3F)CC2)n(C)c1=O,inactive
12,C[C@H](CO)N1C[C@H](C)[C@@H](CN(C)C(=O)Nc2ccc3c(c2)OCO3)OCCCC[C@H](C)Oc2ccc(NC(=O)NC3CCCCC3)cc2C1=O,inactive
13,C[C@@H]1CCCCO[C@@H](CN(C)Cc2ccc3c(c2)OCO3)[C@@H](C)CN([C@@H](C)CO)C(=O)c2cc(NC(=O)c3ccccc3)ccc2O1,inactive
14,Cc1cc(C(=O)Nc2cccc3c2O[C@H](CN(C)Cc2ccccc2)[C@H](C)CN([C@@H](C)CO)C3=O)n(C)n1,inactive
15,COc1ccc(S(=O)(=O)N(C)C[C@H]2Oc3ccc(NS(=O)(=O)c4ccc(F)cc4)cc3CC(=O)N([C@H](C)CO)C[C@H]2C)cc1,inactive
16,C[C@@H]1CCCCO[C@@H](CN(C)C(=O)Nc2cccc3ccccc23)[C@@H](C)CN([C@@H](C)CO)C(=O)c2cc(NC(=O)NC3CCCCC3)ccc2O1,inactive
17,C[C@@H]1CN([C@@H](C)CO)C(=O)c2cccc(NC(=O)Nc3ccc(C(F)(F)F)cc3)c2O[C@H]1CN(C)C(=O)Nc1cccc2ccccc12,active
18,Nn1c([C@@H](O)c2ccccc2)n[nH]c1=S,inactive
19,C[C@H](CO)N1C[C@H](C)[C@H](CN(C)Cc2ccc(C(=O)Nc3ccccc3N)cc2)Oc2ccc(NS(=O)(=O)c3cn(C)cn3)cc2CC1=O,inactive
20,C[C@@H]1CN([C@@H](C)CO)C(=O)c2cc(NC(=O)NC3CCCCC3)ccc2O[C@@H](C)CCCCO[C@@H]1CN(C)CC1CCCCC1,inactive

# From the antibiotic and cytotoxicity screens of Wong et al. (2023)
